The list is not random: actives were taken first. Their share in the collection is about 10%.
BAZ2B inh = blocks human BAZ2B; Q9UIF8; AlphaScreen BAZ2B-H3K14Ac peptide displacement; Potency, µM (doses to about 114 µM), most hits filed as inhibitors; hit rate 4.4% among 360,000; further: nearly all actives have a fitted effect of over 60% in size
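Compounds, titrated to a top concentration of 110 uM, were incubated 30 min at room temperature with preformed BAZ2B/acetyl-K14 H3 peptide complex (50 nM each). Proximity signal was measured by AlphaScreen after 20 min with beads.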
JMJD2A Tudor inh = blocks the human JMJD2A Tudor domain | O75164 | AlphaScreen JMJD2A-Tudor / H3K4me3 peptide binding | Potency, µM (top dose mostly 114 µM), usual class: inhibitors | hit rate 4.4% among 390,000; further: nearly all actives have a fitted effect of over 50% in size
CtBP-E1A blk = blocks the CtBP interaction with E1A; AlphaScreen GST-E1A/His-CtBP binding, 1536-well; stronger effect = lower value; hit rate 0.49% among 340,000; activity change, % (concentration not given with the values); in the data active means activity change below about -65%; inconclusive means mostly about -30% to -63%
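Homogeneous bead-based format: GST-tagged E1A captured on glutathione donor beads, His-tagged CtBP on nickel acceptor beads; compounds precede bead addition by 2 h at 37 °C.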
G9a block = blocks human histone lysine methyltransferase G9a; AID 504332; hit rate 8.8% among 350,000; Potency, µM (highest dose often 102 µM), most hits filed as inhibitors; G9a H3K9 monomethylation, AlphaScreen, 2 h; further: nearly all actives have a fitted effect of over 75% in size
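AlphaScreen detection with an anti-monomethyl H3K9 antibody quantified product after a 2 h room-temperature reaction containing 500 nM biotinylated H3K9 peptide, 20 µM SAM and 20 nM enzyme, which had been preincubated 15 min with compound.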
HP1b binding inh = inhibitors of HP1-beta chromodomain binding to methylated histone tails | P83916 | AlphaScreen HP1-beta / biotin-H3K9me3 peptide binding | Potency, µM (titrated, usually from 114 µM), most hits filed as inhibitors | hit rate 0.56% among 390,000; further: nearly all actives have a fitted effect of over 70% in size
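AlphaScreen: HP1-beta (50 nM) preformed 30 min with biotin-H3(1-18)K9me3 peptide (50 nM) in PBS pH 7.4, 0.01% Tween-20. Compound added for 30 min at RT, then streptavidin donor/nickel chelate acceptor beads (10 ug/mL) for 30 min.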
Six1-Eya2 inh = Six1/Eya2 interaction inhibition; Q15475+O00167; AlphaScreen GST-Six1/His-Eya2 binding, biochemical; stronger effect = lower value; activity change, % (no concentration beside the values); hit rate 0.56% among 360,000; in the data active means activity change below about -65%; inconclusive means mostly about -30% to -63%
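Homogeneous AlphaScreen proximity assay pairing GST-Six1 with His-tagged Eya2 (added as 5X mix: 250 nM and 500 nM) in 50 mM Tris pH 8.0, 300 mM NaCl, 1 mM TCEP. Glutathione donor and nickel acceptor beads; 1 h, 37 °C, dark.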
Large screens that a line does not name were inactive. Unless noted, the call rests on the fitted dose curve; in most records, active means well fitted inhibition curve with a large enough effect; inconclusive means small, poorly fitted or top-dose-only effect; inactive means no such curve, though single readings can be large or run the other way.

O=C(CSc1nnc2scc(-c3ccccc3)n12)Nc1nsc(-c2ccccc2)n1	BAZ2B inh 56µM, JMJD2A Tudor inh inconclusive, G9a block inconclusive
CN(C)S(=O)(=O)c1ccc(N2CCCC2)c(C(=O)Nc2ccccc2Br)c1	G9a block 45µM
COc1cc(OC)c(NC(=O)c2oc3ccc4c(c3c2C)C(=O)CC(C)(C)O4)cc1Cl	none (no result: CtBP-E1A blk, Six1-Eya2 inh)
CCOc1ccc(-n2ccnc2SCC(=O)Nc2nc3ccc(C)cc3s2)cc1	none (no result: CtBP-E1A blk, Six1-Eya2 inh)
Cn1c(=O)[nH]c2cc3ccccc3cc21	G9a block 1.26µM
Cn1c(=O)c(=O)n(C)c2cc(C(=O)NCc3ccccc3Cl)ccc21	none (no result: CtBP-E1A blk, Six1-Eya2 inh)
COCCn1c(=S)[nH]c2ncccc2c1=O	JMJD2A Tudor inh 14µM, G9a block inconclusive
O=S(=O)(Nc1cccnc1)c1cccc(Cl)c1	none
COc1cc(OC)c(C2SCCS2)c(OC)c1	BAZ2B inh inconclusive
COc1ccc(OCC(O)CN2CCN(c3ccc(Cl)cc3)CC2)cc1 (centres undefined)	none (no result: CtBP-E1A blk)
Cc1c2cnn(CC(=O)Nc3ccc(F)cc3F)c(=O)c2c(C)n1Cc1cccc(Cl)c1	none (no result: CtBP-E1A blk, Six1-Eya2 inh)
Cc1ccc(C(=O)NNC(=S)NC(=O)COc2ccccc2)cc1	JMJD2A Tudor inh 13µM, G9a block 1.3µM
COc1ccc(CC(=O)N2CC(=O)Nc3ccc(F)cc3C2c2ccccc2)cc1 (centres undefined)	none (no result: CtBP-E1A blk, Six1-Eya2 inh)
CCNc1ncc2nc(-c3ccc(F)cc3)c(=O)n(CCOC)c2n1	none (no result: BAZ2B inh, JMJD2A Tudor inh, CtBP-E1A blk, HP1b binding inh, Six1-Eya2 inh)
CCOC(=O)c1noc2ncn(CC(=O)Nc3ccc(OC)c(Cl)c3)c(=O)c12	none (no result: CtBP-E1A blk, Six1-Eya2 inh)
O=S(=O)(c1ccc(Cl)cc1)N1CCN(Cc2ccc(O)c3ncccc23)CC1	BAZ2B inh 32µM, JMJD2A Tudor inh 56µM, Six1-Eya2 inh -92
Cc1ccc(C(c2nnnn2CC2CCCO2)N2CCN(C)CC2)cc1 (centres undefined)	none (no result: G9a block)
COc1ccc(-c2nsc(NC(=O)c3cccc(OC)c3)n2)cc1	none (no result: CtBP-E1A blk, Six1-Eya2 inh)
O=C1NCCCC1C(=O)N/N=C/c1ccc([N+](=O)[O-])cc1 (centres undefined)	none (no result: CtBP-E1A blk)
O=C1OC2(c3ccccc31)c1cc(I)c(O)c(I)c1Oc1c2cc(I)c(O)c1I	BAZ2B inh 10µM, G9a block inconclusive (no result: JMJD2A Tudor inh, CtBP-E1A blk, HP1b binding inh, Six1-Eya2 inh)
CCOc1ccc(NCc2nc3ccccc3n2CCOc2ccc(C)cc2)cc1	BAZ2B inh 13µM, JMJD2A Tudor inh 11µM, G9a block 14µM, HP1b binding inh inconclusive (no result: CtBP-E1A blk, Six1-Eya2 inh)
CN(C)c1ccc(/C=C(\C#N)c2nc(-c3ccc(Cl)c(Cl)c3)cs2)cc1	G9a block inconclusive (no result: CtBP-E1A blk, Six1-Eya2 inh)
COc1cc(C(=O)N2CCN(CCc3ccccn3)CC2)cc(OC)c1OC	G9a block inconclusive, HP1b binding inh inconclusive (no result: CtBP-E1A blk, Six1-Eya2 inh)
Cc1ccc2nc(CN3CCN(C(=O)Nc4cccc(C)c4C)CC3)oc2c1	G9a block inconclusive (no result: CtBP-E1A blk, Six1-Eya2 inh)
Cc1cccc(C)c1NC(=S)N/N=C1\CC2CC=CC12 (centres undefined)	G9a block 13µM, HP1b binding inh inconclusive
Cc1cccc(N2CCN(C(=O)CSc3ccsc3[N+](=O)[O-])CC2C)c1 (centres undefined)	BAZ2B inh 40µM, JMJD2A Tudor inh inconclusive, G9a block inconclusive
NC(=S)N=Nc1c(O)[nH]c2cc(F)c(F)cc12	CtBP-E1A blk -71, Six1-Eya2 inh -65
N=C(N)SCc1ccccn1	BAZ2B inh 35µM, JMJD2A Tudor inh 22µM, CtBP-E1A blk inconclusive, G9a block inconclusive
Cc1cc(N2CCC(C(=O)Nc3ccccc3Cl)CC2)n2nc(C)c(-c3ccc(Cl)cc3)c2n1	none (no result: CtBP-E1A blk, Six1-Eya2 inh)
CC(C)CC(=O)Nc1cc(-c2ccccc2F)nn1-c1ccccc1	none (no result: CtBP-E1A blk, Six1-Eya2 inh)
